This is a sample that favours compounds with a hit; in the whole collection about 2.3% have one here.
Rango release inh: qHTS Assay for Inhibitors of RanGTP induced Rango (Ran-regulated importin-beta cargo) - Importin beta complex dissociation; Snurportin-1 (Homo sapiens) + GTP-binding nuclear protein Ran (Homo sapiens) + Importin …; Biochemical FRET Rango-importin beta, RanGTP-induced dissociation; Potency, µM (series often up to 46.1 µM), for inactives: at the top dose activity change, negative = inhibition; actives 0.071% (n = 340,000); AID 540253, 2011; calls by dose curve; also: % of control where 0% means no effect; nearly all actives have a fitted effect of over 45% in size
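Rango/importin beta premix (0.1/0.25 uM final), PBS + 1 mM DTT + 0.02% Tween-20 + 0.1% BSA; cpd 5 min RT; FRET pre-read; + RanGTP-RCC1 (0.6 uM Ran, 2 mM GTP, 0.2 uM RCC1); 45 min RT; FRET post-read, ex 430, em 486/530 nm.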
Nrf2 activator: qHTS of Nrf2 Activators | AID 624171, 2012 | AREc32 ARE-luciferase reporter (MCF7-derived line), luminescence, 24 h | actives 0.31% (n = 410,000) | Potency, µM (highest dose often 46.1 µM), for inactives: at the highest dose activation, hits mostly activators; also: % of control where 0% means no effect; nearly all actives have a fitted effect of over 65% in size
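Nrf2 activation is followed as ARE-luciferase induction in the AREc32 line after one day of compound treatment; luminescence is read with Steady-Glo.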
A549 viability: Nrf2 qHTS screen for inhibitors: counterscreen for cytotoxicity | actives 0.16% (n = 390,000) | Potency, µM (highest dose often 46 µM), for inactives: at the highest dose activity change, negative = cytotoxicity, usual class: inhibitors | AID 504648, 2011 | A549 ARE-Fluc cells, CellTiter-Fluor viability, 18-24 h; also: % is scaled to controls: 0 for no effect and ±100 for the full control effect
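A549 ARE-Fluc cells in 5% FBS OPTI-MEM, 5000 cells/well, rested 2 h then exposed to compounds in concentration-response for 18-24 h at 37 °C. Viability by CellTiter-Fluor fluorescence (Ex 405/Em 525) after 30 min; luciferase luminescence (BugLite, 15 min, RT) read afterwards.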
Rango-impB inh: qHTS Assay for Inhibitors of Rango (Ran-regulated importin-beta cargo) - Importin beta complex formation; Rango CFP/YFP FRET sensor + importin beta, 45 min; Potency, µM (titrated, usually from 92.2 µM), inactives show top-dose inhibition of complex formation; actives 0.031% (n = 340,000); calls by dose curve;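 also: 0% = DMSO wells and 100% = buffer wells lacking importin beta; nearly all actives have a fitted effect of over 15% in size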
Target sequence (Q14974 whole entry, looked up): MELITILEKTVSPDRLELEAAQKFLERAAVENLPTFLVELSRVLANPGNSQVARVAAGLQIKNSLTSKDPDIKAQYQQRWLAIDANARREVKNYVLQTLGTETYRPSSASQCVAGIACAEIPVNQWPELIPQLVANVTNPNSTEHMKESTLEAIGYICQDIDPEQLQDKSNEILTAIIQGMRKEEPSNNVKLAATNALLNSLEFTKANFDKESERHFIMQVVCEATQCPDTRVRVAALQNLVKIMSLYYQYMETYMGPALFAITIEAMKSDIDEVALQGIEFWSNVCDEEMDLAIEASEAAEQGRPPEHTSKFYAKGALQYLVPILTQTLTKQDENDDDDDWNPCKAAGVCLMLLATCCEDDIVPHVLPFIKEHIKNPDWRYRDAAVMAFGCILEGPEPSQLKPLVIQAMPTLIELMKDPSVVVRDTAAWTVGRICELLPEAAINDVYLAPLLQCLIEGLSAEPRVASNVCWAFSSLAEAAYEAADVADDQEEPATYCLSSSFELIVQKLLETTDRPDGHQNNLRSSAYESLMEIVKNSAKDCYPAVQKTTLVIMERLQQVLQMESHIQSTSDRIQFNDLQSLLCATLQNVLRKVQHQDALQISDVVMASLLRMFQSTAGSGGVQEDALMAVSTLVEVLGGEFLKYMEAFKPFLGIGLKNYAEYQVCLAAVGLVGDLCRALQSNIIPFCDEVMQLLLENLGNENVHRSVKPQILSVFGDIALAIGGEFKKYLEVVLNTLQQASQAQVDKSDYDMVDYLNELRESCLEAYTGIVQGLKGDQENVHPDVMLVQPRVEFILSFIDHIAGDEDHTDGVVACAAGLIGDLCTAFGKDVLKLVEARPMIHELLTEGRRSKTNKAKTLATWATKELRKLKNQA
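FRET biosensor Rango (snurportin 1 IBB between N-terminal EYFP and C-terminal Cerulean), 50 nM in PBS/1 mM DTT/0.02% Tween-20/0.1% BSA, preincubated 5 min RT with compound; 0.125 microM importin beta added, 45 min RT, CFP/YFP FRET ratio read.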
Nrf2 inh: Nrf2 qHTS screen for inhibitors. Potency, µM (titrated, usually from 46 µM), for inactives: top-dose activity change, negative = inhibition, most hits filed as inhibitors. actives 2.1% (n = 360,000). A549 ARE-Fluc reporter, luciferase luminescence, 18-24 h; also: % is scaled to controls: 0 for no effect and ±100 for the full control effect; nearly all actives have a fitted effect of over 60% in size
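A549 ARE_Fluc cells (5000/well, 5% FBS OPTI-MEM) pre-incubated 2 h, then treated with compounds 18-24 h at 37C/5% CO2 in concentration-response. CellTiter-Fluor viability read first; BugLite luciferase luminescence after 15 min at room temperature gives Nrf2 activity.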
Active calls of the source: *; ? = inconclusive; / = no result given; [ ] = dose if it differs, or a comment. Unless noted, calls follow the shape of the dose curve; as a rule, active = well fitted curve in the direction sought with a large enough effect; inconclusive = small, poorly fitted or top-dose-only effect, or another doubt; inactive = no such curve, though single readings can be large; an effect the other way counts as inactive or inconclusive. Potency is read from the fitted curve at half-maximal effect.

SMILES | Rango release inh | Nrf2 activator | A549 viability | Rango-impB inh | Nrf2 inh
Nc1ncnc2c1nc(Cl)n2[C@@H]1O[C@H](CO)[C@@H](O)[C@@H]1O | / | / | -14% | / | 21µM*
Oc1ccc(C=NNc2ccccn2)c(O)c1 | 4% | 5% | -13% | -5% | ?
CC1CCCCN1S(=O)(=O)c1ccc(C(=O)Nc2ccccc2-c2nc3ccccc3[nH]2)cc1 (centres undefined) | ? | 0% | -27% | ? | 23µM*
CCOC(=O)N1CCC(NC(=O)C2CCCN(Cc3nc(-c4cccc(Cl)c4)oc3C)C2)CC1 (centres undefined) | -4% | 1% | -16% | -2% | 16µM*
Cc1cc2c(cc(C(=O)OC(C(=O)NC3CCCCC3)C(C)C)n2C)o1 (centres undefined) | -14% | 2% | -12% | 3% | 21µM*
CCc1ccc(OC(C)C(=O)N2CCC(c3nc4ccccc4s3)CC2)cc1 (centres undefined) | / | 0% | -22% | / | 18µM*
Cn1cc(P(=O)(c2ccccc2)c2ccccc2)c2ccccc21 | / | / | 9% | / | 3%
COc1cc(OC)c(Nc2nc3ccccc3nc2-n2nc(C)cc2C)cc1Cl | / | 5% | 11% | / | 10%
CC1CN(CC(=O)Nc2cccc(C(=O)Nc3cccc(C(F)(F)F)c3)c2)CC(C)O1 (centres undefined) | -8% | 2% | -22% | 0% | 16µM*
Cc1ccc(NC(=O)N2CCCC2C(=O)Nc2ccc(-n3cnnn3)c(C)c2)cc1 (centres undefined) | 1% | 0% | 12% | -4% | 15%
Cc1ccc(CN(Cc2ccco2)C(=S)NCC(=O)NCc2cccnc2)cc1 | -17% | 1% | -10% | -4% | 7.3µM*
CCc1cc2c(NCC3CCCO3)ncnc2s1 (centres undefined) | -13% | -1% | -8% | ? | ?
COc1cccc2c1OC[C@@H](CO)[C@H]2N(C)C(=O)Nc1ccc(Cl)cc1Cl | 0% | 1% | -6% | 0% | 18µM*
CNc1c(C(=O)O)ccc2c1C(=O)c1ccccc1C2=O | 3% | -1% | 18µM* | -9% | ?
CCC(=O)N1CCc2cc(Br)cc(S(=O)(=O)N3CCN(c4ccc(C)cc4)C(C)C3)c21 (centres undefined) | / | -1% | 13% | / | 9%[9.27 µM]
Cc1cc(Br)ccc1NC(=O)CN(C)C(=O)COc1cccc2c1OC(C)(C)C2 | 5% | 0% | 0% | 0% | 21µM*
Cc1ccc(NC(=O)NNC(=O)Cn2nc(-c3ccccc3)c(-c3ccccc3)c(C#N)c2=O)cc1 | -7% | 2% | ? | 2% | 18%
COC(=O)c1ccc(OCc2nn[nH]n2)cc1 | 4% | 0% | 1% | 2% | -2%
CC(=O)N(Cc1ccc(F)cc1)C1=C(NCCc2ccccc2)C(=O)c2ccccc2C1=O | 5% | -1% | 23µM* | -3% | 21µM*
Cc1nn(Cc2ccc(Cl)cc2Cl)c(C)c1NC(=O)c1sc2ccccc2c1Cl | -11% | 0% | -9% | -1% | -22%
CCCCCCSc1cc(-c2nc3ccc(C)cn3c2NCCCC)ccc1OC | -22% | -1% | -14% | ? | -15%
CCOC(=O)C1CCCN(C(=O)c2ccc(OC)cc2)CC1 (centres undefined) | / | -1%[9.22 µM] | / | / | /
O=S(=O)(NCCc1ccccc1)c1ccc(Br)cc1 | 5% | 0% | 0% | -2% | -4%
Cc1ccc(NC(=O)c2cnc(N3CCN(c4ccccn4)CC3)c3ccccc23)c(Br)c1 | 7% | -1% | -12% | 4% | 15µM*
CCC(C)NC(=S)Nc1ccc(C(=O)OC)cc1 (centres undefined) | -2% | 0% | -19% | 5% | 18µM*
SMILES | Rango release inh | Nrf2 activator | A549 viability | Rango-impB inh | Nrf2 inh
CC(=O)OCC(=O)[C@@]12OC3(CCCC3)O[C@@H]1C[C@H]1[C@@H]3CCC4=CC(=O)C=C[C@]4(C)[C@@]3(F)[C@@H](O)C[C@@]12C | 13% | 6% | -6% | 2% | ?
CCN(CC(=O)NCc1cccs1)c1ccc(S(=O)(=O)N2CCN(C)CC2)cn1 | 6% | 0% | 4% | 1% | -3%
CCN(CC(=O)Nc1c(F)cccc1F)C(=O)c1ccc(C)c(S(=O)(=O)N2CCCCC2)c1 | 4% | 0% | -7% | 0% | -15%
CCCCN(C)S(=O)(=O)c1ccc(C(=O)Nc2nnc(CSC)o2)cc1 | -6% | 0% | -20% | 4% | 10µM*
Cc1sc(NC(=O)CSc2ncn(-c3ccccc3)n2)nc1-c1ccccc1 | 9% | 4% | -7% | 3% | 12µM*
S=c1[nH]nc(-c2ccco2)n1/N=C/c1ccc(Cl)c(Cl)c1 | -7% | ? | -1% | 3% | 15%
O=C(CCCN1C(=O)/C(=C/c2ccccc2Cl)SC1=S)Nc1ccccn1 | 15% | 1% | -23% | 3% | 21µM*
CCn1cnc2c(Nc3cc(F)cc(F)c3)nc(C(=O)COc3c(F)c(F)cc(F)c3F)nc21 | / | / | 0% | / | 15%
CC(=O)c1cccc(NC(=O)c2sc(-n3nc(C)c(Cc4ccc5c(c4)OCO5)c3C)nc2C)c1 | / | 0% | ? | / | 9.2µM*
CCCn1c(SCc2nc3ccccc3s2)n[nH]c1=O | 6% | 10% | 4% | -2% | ?
O=C(NCC1OCCc2ccccc21)c1ccco1 (centres undefined) | 4% | 11µM* | 4% | 0% | ?
CCc1ccccc1NC(=O)CCn1cccn1 | / | 0% | 3% | / | ?
COc1cc2nc(C3CCC3)nc(N3CCN(c4ccccc4OC)CC3)c2cc1OC | 8% | -2% | ? | 4% | 18µM*
CC(C)Cn1cc(C(=O)N2CCN(c3cccc(Cl)c3)CC2)c2c3ccccc3n(C)c2c1=O | / | 4% | ? | / | 21µM*
Cc1ccc(NC(=O)c2nc[nH]c2C(=O)N2CCN(C(=O)OC(C)(C)C)CC2)cc1 | 26% | 1% | 4% | 2% | 2%
COc1ccc(N2CCN(C(=O)Cn3cnc4nc5c(cc4c3=O)CCCC5)CC2)cc1 | / | -1% | -12% | / | /
COc1ccc(CCCc2nnc(SCC(=O)Nc3ccc(Cl)cc3)o2)cc1 | / | 5% | 0% | / | 21µM*
CCN1C(C(=O)c2ccccc2)=C(OC(=O)COc2ccc(OC)cc2)c2ccccc2S1(=O)=O | / | -1% | ? | / | ?
Cc1cc2c(cc(C(=O)OC(C(=O)NCC3CCCO3)C(C)C)n2C)o1 (centres undefined) | 11% | -1% | -11% | 9% | ?
COc1ccc(Br)c(C(=O)Nc2cc3c(cc2N2CCOCC2)n(C)c(=O)n3C)c1 | / | -1% | -12% | / | -10%
Nc1nc(SCC(=O)O)c2[nH]cnc2n1 | / | / | -2% | / | -1%
COC(=O)c1ccc(NC(=O)N2CCN(Cc3cc(=O)n4nc(-c5ccc(C)cc5)sc4n3)CC2)cc1 | / | -1% | 1% | / | /
Cc1ccc(SCC(=O)NC(=O)Nc2ccc3c(c2)OCCO3)cc1C | 0% | 0% | 4% | 0% | -3%

Screening results as filed in PubChem.
